# Assay results from PubChem BioAssay (NCI).
# Compounds without any hit were thinned out: in the full panel of roughly 79,000, 15% have a hit. A number with no mark means an inactive call. The source made the active and inactive calls. Cut-off read from the data, not from the text of the source: active = growth inhibition above about 70%; inactive = the rest.
# Assays:
# [1] = NCI Yeast Anticancer Drug Screen. Data for the rad50 strain (AID 155);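 note: 0% = growth of vehicle-only cultures of the same strain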; conditions: S. cerevisiae rad50 strain growth inhibition, hits give high values
# Summary of the method: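 Compounds were tested on a yeast strain with an engineered DNA damage repair alteration; the reported value is growth inhibition normalised to vehicle treatment.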
# [2] = NCI Yeast Anticancer Drug Screen. Data for the mec2-1 strain (AID 157); conditions: S. cerevisiae mec2-1 strain, hits give high values
# Summary of the method: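 mec2-1 yeast strain, carrying an alteration in DNA damage repair or cell cycle control, was exposed to compounds; growth inhibition was measured relative to vehicle-treated controls.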
# [3] = NCI Yeast Anticancer Drug Screen. Data for the sgs1 mgt1 strain (AID 161);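 note: 0% = growth of cultures given vehicle only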; conditions: S. cerevisiae sgs1 mgt1 strain, hits give high values
# Summary of the method: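 Yeast cells carrying a defined DNA-repair defect were exposed to test compounds. Growth inhibition was measured relative to vehicle-treated controls.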
# [4] = NCI Yeast Anticancer Drug Screen. Data for the cln2 rad14 strain (AID 165);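 note: 0% = growth equal to vehicle treated cultures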; conditions: S. cerevisiae cln2 rad14 strain, hits give high values
# Summary of the method: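 Yeast carrying cln2 and rad14 alterations (cell cycle control and DNA damage repair) were exposed to compounds. Growth inhibition was measured against vehicle-treated controls.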
# [5] = NCI Yeast Anticancer Drug Screen. Data for the bub3 strain (AID 167); conditions: S. cerevisiae bub3 mutant strain, hits give high values
# Summary of the method: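 Growth of a checkpoint-deficient yeast mutant is measured after compound exposure. Values represent inhibition relative to vehicle.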
# [6] = NCI Yeast Anticancer Drug Screen. Data for the mlh1 rad18 strain (AID 175); conditions: S. cerevisiae mlh1 rad18 strain growth inhibition, hits give high values
# Summary of the method: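 Growth inhibition of the yeast strain was measured after compound exposure and expressed relative to vehicle-treated controls. The strain carries defined defects in DNA damage repair.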
# [7] = at 5.0 µM (retest, dose inferred, filed as 0.5)
# [8] = at 50.0 µM (retest, dose inferred, filed as 5.0)
SMILES,"growth inhibition [1, 7]","growth inhibition [1, 8]",growth inhibition ([1]; at 50.0 µM),"growth inhibition [2, 7]","growth inhibition [2, 8]",growth inhibition ([2]; at 50.0 µM),"growth inhibition [3, 7]","growth inhibition [3, 8]",growth inhibition ([3]; at 50.0 µM),"growth inhibition [4, 7]","growth inhibition [4, 8]",growth inhibition ([4]; at 50.0 µM),"growth inhibition [5, 7]","growth inhibition [5, 8]",growth inhibition ([5]; at 50.0 µM),"growth inhibition [6, 7]","growth inhibition [6, 8]",growth inhibition ([6]; at 50.0 µM)
C/C(=N/NC(N)=S)c1ccc(Cl)cc1,9%,94% (active),96.5% (active),-17%,89% (active),97.1% (active),5%,93% (active),94% (active),-10%,92% (active),92.5% (active),41%,94% (active),95.3% (active),8%,96% (active),97.2% (active)
CC(C)CC[CH2][Pb]([CH2]CCC(C)C)([CH2]CCC(C)C)[O]C(=O)C(Cl)(Cl)Cl,14%,98% (active),99.1% (active),8%,99% (active),98.9% (active),17%,94% (active),98.4% (active),-1%,95% (active),98.8% (active),2%,98% (active),99% (active),6%,94% (active),98.7% (active)
O=C(CBr)Nc1ccc(Cl)cc1,99% (active),99% (active),98.8% (active),99% (active),99% (active),99.3% (active),99% (active),99% (active),99.6% (active),98% (active),99% (active),98.7% (active),98% (active),99% (active),99.4% (active),98% (active),98% (active),99.2% (active)
O=[N+]([O-])c1ccc2c3c(cccc13)CC2,15%,86% (active),6.7%,3%,32%,9.15%,11%,84% (active),0.9%,-1%,48%,-4.15%,6%,54%,19.9%,25%,90% (active),18.4%
CC/C=C/c1cc2c(cc1O)CCC1C2CC[C@@]2(C)C1CC[C@@H]2O (some centres undefined),-16%,98% (active),78% (active),-15%,98% (active),81.7% (active),-23%,97% (active),88.6% (active),-24%,98% (active),88.7% (active),-23%,98% (active),88.5% (active),-16%,98% (active),90.5% (active)
COC1CC(C)C(OC)C2=CC(=O)C=C(NC(=O)/C(C)=C/C=C\C(C)C(OC(N)=O)/C(C)=C\C(C)C1OC)C2=O (centres undefined),93% (active),98% (active),91.5% (active),97% (active),99% (active),93% (active),97% (active),99% (active),92.5% (active),89% (active),97% (active),91.2% (active),97% (active),99% (active),91.1% (active),97% (active),98% (active),91.4% (active)
Nc1ccc(C(=O)O)c(C(=O)O)c1.[Cl][Sn]([Cl])([Cl])[Cl],3%,-9%,48%,3%,46%,59.6%,8%,36%,53.7%,-4%,-21%,76.1% (active),1%,-2%,80.8% (active),-3%,20%,40.4%
C/C(=C\c1ccc(Cl)c(Cl)c1)[N+](=O)[O-],82% (active),98% (active),0%,12%,92% (active),-9.75%,27%,100% (active),21%,5%,59%,-14.3%,14%,98% (active),-4.85%,8%,54%,23.1%
CC(=O)OC1=CC2=CC[C@H]3[C@@H]4CCC(=O)[C@@]4(C)CC(=O)[C@]3(S)[C@@]2(C)CC1,14%,18%,77.5% (active),3%,8%,25.5%,8%,-20%,-4.4%,-16%,-70%,-15.7%,-8%,-3%,60.6%,-13%,11%,54.1%
CC(=O)[O][Pb]([O]C(C)=O)([O]C(C)=O)[c]1ccccc1,71% (active),98% (active),90.5% (active),74% (active),99% (active),93.5% (active),86% (active),99% (active),93.6% (active),35%,99% (active),89.2% (active),86% (active),99% (active),91.8% (active),91% (active),98% (active),91.2% (active)
COc1ccc(P2(=S)Oc3ccc(C(c4ccccc4)(c4ccccc4)c4ccccc4)cc3O2)cc1 (centres undefined),36%,96% (active),38.6%,11%,98% (active),64.3%,34%,96% (active),54.7%,24%,98% (active),63.2%,7%,98% (active),48.9%,34%,98% (active),58.1%
COc1ccc([As]=[As]c2ccc(OC)c(I)c2)cc1I (centres undefined),98% (active),99% (active),99.7% (active),100% (active),100% (active),99.8% (active),99% (active),100% (active),99.8% (active),98% (active),98% (active),99.8% (active),99% (active),99% (active),99.6% (active),99% (active),99% (active),99.7% (active)
ClC1=C(Cl)C2(Cl)C(Cl)CC1(Cl)C2(Cl)Cl (centres undefined),0%,-1%,62%,-5%,-1%,40.5%,-3%,-24%,68.5%,0%,-9%,70.2% (active),0%,2%,1.4%,14%,2%,83.7% (active)
[Cl][Pt+2][Cl].[NH-]c1ccc([N+](=O)[O-])cc1[NH-],40%,73% (active),63.8%,27%,62%,75.7% (active),100% (active),94% (active),75.5% (active),99% (active),94% (active),54.6%,100% (active),95% (active),68.3%,58%,79% (active),70.5% (active)
C/C(=N\NC(N)=O)C(CN1CCCCC1)C(c1ccccc1)c1c(O)c2ccccc2oc1=O (centres undefined),14%,14%,82.7% (active),15%,15%,83% (active),6%,6%,87.6% (active),0%,0%,72.8% (active),17%,17%,79% (active),17%,17%,81.5% (active)
CCCNC1=C(C)C(=O)C2=C(C1=O)[C@H](COC(N)=O)[C@]1(OC)[C@@H]3N[C@@H]3CN21,15%,66%,36.8%,15%,76% (active),38.9%,11%,64%,39.6%,5%,79% (active),51.7%,2%,37%,9.7%,47%,93% (active),79.8% (active)
CCCCCCCCCC(=O)[O][Hg][c]1ccccc1,99% (active),99% (active),71.5% (active),100% (active),99% (active),99.7% (active),99% (active),100% (active),99.5% (active),99% (active),99% (active),99.4% (active),99% (active),98% (active),99.3% (active),99% (active),99% (active),99.1% (active)
O=S(=O)(F)c1ccc(Cl)cc1,22%,97% (active),85.5% (active),4%,84% (active),20.9%,9%,92% (active),82.3% (active),3%,90% (active),49.7%,12%,97% (active),70.9% (active),13%,98% (active),90.8% (active)
